# PubChem BioAssay (NCATS)
# Inconclusive results are not listed. Activity calls are given as the source filed them. Unless noted, calls follow the shape of the full dose curve.
# System: not listed separately
# Test: Validation screen for inhibitors of Lassa infection (AID 463096)
# Conditions: Lassa virus infection, cell-based; series mostly up to 46.1 µM; activity change, negative = inhibition: at the top concentration
# % is scaled to controls: 0 for no effect and ±100 for the full control effect.
SMILES,"activity change, negative = inhibition",Potency
CCCN1C[C@H](CSC)C[C@@H]2c3cccc4[nH]cc(c34)C[C@H]21,-13.4% (inactive),–
CC(C(=O)O)c1cccc(C(=O)c2ccccc2)c1 (stereo unspecified),16.8% (inactive),–
COc1cc2nc(N3CCN(C(=O)C4CCCO4)CC3)nc(N)c2cc1OC (stereo unspecified),-13.9% (inactive),–
COc1cc(Cc2cnc(N)nc2N)cc(OC)c1OC,34.4% (inactive),–
NC[C@H](O)c1ccc(O)c(O)c1,37.9% (inactive),–
CCCNC(=O)NS(=O)(=O)c1ccc(Cl)cc1,-4.13% (inactive),–
Oc1ccc(C2CNCCc3c2cc(O)c(O)c3Cl)cc1 (stereo unspecified),26.6% (inactive),–
CC(C)NCC(O)c1ccc(O)c(O)c1 (stereo unspecified),–,inactive
C[C@](N)(Cc1ccc(O)c(O)c1)C(=O)O,35.4% (inactive),–
O=c1[nH]cc(F)c(=O)[nH]1,-12.1% (inactive),–
COCCCC/C(=N\OCCN)c1ccc(C(F)(F)F)cc1,-35.4% (inactive),–
CC(CN1c2ccccc2Sc2ccccc21)N(C)C (stereo unspecified),-47% (inactive),–
COc1cc2c(c(OC)c1OC)-c1ccc(OC)c(=O)cc1[C@@H](NC(C)=O)CC2,-25.6% (inactive),–
O=C(CCCN1CCC(O)(c2ccc(Cl)cc2)CC1)c1ccc(F)cc1,-43% (inactive),–
CC(C)(C)NC(=O)[C@H]1CC[C@H]2[C@@H]3CC[C@H]4NC(=O)C=C[C@]4(C)[C@H]3CC[C@]12C,-24.6% (inactive),–
COC(=O)C1=C(C)NC(C)=C(C(=O)OCCN(C)Cc2ccccc2)C1c1cccc([N+](=O)[O-])c1 (stereo unspecified),-5.1% (inactive),–

SMILES,"activity change, negative = inhibition",Potency
CCN(CC)CCOC(=O)C1(C2CCCCC2)CCCCC1,-47.9% (inactive),–
CCN(CC)CCCC(C)Nc1ccnc2cc(Cl)ccc12 (stereo unspecified),-22.4% (inactive),–
O=C1NC(=O)C(c2ccccc2)(c2ccccc2)N1,4.52% (inactive),–
Cc1nc2n(c(=O)c1CCN1CCC(c3noc4cc(F)ccc34)CC1)CCCC2,-21.2% (inactive),–
NC(=O)OCC(COC(N)=O)c1ccccc1,-18.8% (inactive),–
CCCC(CCC)C(=O)O,12.6% (inactive),–
CC1(C)NC(=O)N(c2ccc([N+](=O)[O-])c(C(F)(F)F)c2)C1=O,26.4% (inactive),–
CCOC(=O)c1ncn2c1CN(C)C(=O)c1cc(F)ccc1-2,7.31% (inactive),–
NS(=O)(=O)c1cc2c(cc1Cl)NC=NS2(=O)=O,7.75% (inactive),–
CC[N+](C)(C)c1cccc(O)c1,-14.6% (inactive),–
CNC1(C)C2CCC(C2)C1(C)C (stereo unspecified),30.4% (inactive),–
CC(COc1ccccc1)N(CCCl)Cc1ccccc1 (stereo unspecified),1.94% (inactive),–
O=NN(CCCl)C(=O)NCCCl,1.54% (inactive),–
Cc1ccccc1C(OCCN(C)C)c1ccccc1 (stereo unspecified),-38.7% (inactive),–
CC(=O)Nc1nnc(S(N)(=O)=O)s1,-15.1% (inactive),–

# Biological target: Flap endonuclease 1 (Homo sapiens) (UniProt P39748)
# Sequence (P39748 whole entry, looked up): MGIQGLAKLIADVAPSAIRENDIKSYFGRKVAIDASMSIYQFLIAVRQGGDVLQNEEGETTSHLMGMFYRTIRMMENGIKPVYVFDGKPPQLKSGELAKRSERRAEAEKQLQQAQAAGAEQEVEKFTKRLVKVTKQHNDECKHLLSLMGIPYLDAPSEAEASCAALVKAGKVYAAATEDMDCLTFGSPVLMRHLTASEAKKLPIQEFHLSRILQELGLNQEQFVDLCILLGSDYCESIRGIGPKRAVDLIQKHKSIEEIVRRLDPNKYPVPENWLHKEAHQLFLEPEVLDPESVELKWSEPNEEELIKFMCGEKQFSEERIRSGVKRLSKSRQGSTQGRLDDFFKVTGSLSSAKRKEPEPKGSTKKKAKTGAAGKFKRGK
# Test: qHTS Validation Assay for the Inhibitors of Human Flap endonuclease 1 (FEN1) (AID 488816; active = well fitted inhibition curve with a large enough effect)
# Conditions: FEN1 nuclease activity, fluorogenic DNA substrate; series mostly up to 57.1 µM; activity, negative = inhibition: at the top concentration
# Summary of the method: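 Steps: add FEN1 (10 nM reagent) or buffer only; pin compounds; hold 15 min at room temperature; start with substrate, 50 nM final; read at 0 and 15 min; correct, normalize and fit a four-parameter Hill curve.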
SMILES,"activity, negative = inhibition",Potency
O=c1[nH]cc(F)c(=O)[nH]1,-7.14% (inactive),–
COc1cc2c(c(OC)c1OC)-c1ccc(OC)c(=O)cc1[C@@H](NC(C)=O)CC2,-4.91% (inactive),–
CCC1C(=O)OCC1Cc1cncn1C (stereo unspecified),–,inactive
CCOC(=O)c1ncn2c1CN(C)C(=O)c1cc(F)ccc1-2,-4.44% (inactive),–
CC(COc1ccccc1)N(CCCl)Cc1ccccc1 (stereo unspecified),-4.58% (inactive),–
